Measurements taken from PubChem BioAssay AID485314 (National Center for Advancing Translational Sciences (NCATS), 2010).
The whole screen tested about 340,000 compounds, of which about 4,500 (1.3%) were called active. Inconclusive results (about 5%) are left out. Calls follow the shape of the dose curve; as a rule, active = well fitted inhibition curve with a large enough effect; inconclusive = small, poorly fitted or top-dose-only effect, or another doubt; inactive = no such curve, though single readings can be large or run the other way. This excerpt belongs to a sample that is enriched for actives.

These compounds were tested against DNA polymerase beta (Homo sapiens) (UniProt P06746) (assay: qHTS Assay for Inhibitors of DNA Polymerase Beta). Settings: Pol beta primer extension/strand displacement, fluorescence kinetic; series mostly up to 114 µM.
Excerpt: The base excision repair system in human cells is a target for therapeutic modulation of the response to irradiation treatment and DNA-damaging drugs. A key enzyme in this system is the bi-functional DNA polymerase known as DNA polymerase Beta (Pol Beta). The following is a homogeneous kinetic assay to study the primer extension and strand-displacement reaction catalyzed by pol beta.
A stepwise description of the 1536-well assay is shown in next Table. Three microliters of reagents (buffer in column 3 and 4 as negative control and 10 nM Pol beta in columns 1, 2, and 5-48) was dispensed into 1,536-well black solid-bottomed plate. Compounds (23 nL) were transferred via Kalypsys pin tool equipped with 1536-pin array (10 nL slotted pins, V&P Scientific, San Diego, CA). The plates were incubated for 15 min at room temperature, and 1 uL substrate (50 nM final concentration) were added to start the reaction and immediately read at 0 min read on Viewlux reader. The plate were further incubated for 10 min at room temperature, and then read on Viewlux again. Throughout the screen, reagent bottle and all liquid lines were chilled and made light-tight to minimize reagent degradation. All screening operations were performed on a fully integrated robotic system (Kalypsys, San Diego, CA) containing one RX-130 and two RX-90 anthropomorphic robotic arms (Staubli, Duncan, SC). Library plates were screened starting from the lowest and proceeding to the highest concentration, and a double-dipping step of the highest concentration was required to access higher concentrations of compounds. Vehicle-only plates, with DMSO being pin-transferred to the entire column 5-48 compound area, were inserted uniformly at the beginning and the end of each library in order to monitor for and record any shifts in the background, which can be affected by reagent dispensers or loss in enzyme activity overtime. Screening data were corrected, normalized, and concentration-effect relationships were derived by using publicly-available curve fitting algorithms developed in-house (http://ncgc.nih.gov/pub/openhts). A four parameter Hill equation was fitted to the concentration-response data by minimizing the residual error between the modeled and observed responses.
Potency is read from the fitted curve at half-maximal effect.

Potency, inactive:
Cc1ccc(Nc2c(-c3ccc(Cl)cc3)nc3sccn23)c(C)c1
Cc1cc(NC(=O)c2cccc(Cl)c2)ccc1-c1cc2ccccc2oc1=O
COc1cccc(NC(=O)CN2C(=O)c3ccccc3Sc3ncccc32)c1
COc1cc(OC)cc(-c2nnc(SCC(=O)Nc3ccc(C(=O)O)cc3)s2)c1
Cc1cc(C)cc(NC(=O)c2cnc3sc(N4CCCC4)nn3c2=O)c1
Clc1cccc(-n2ncc3c(NCCc4ccccc4)ncnc32)c1
CC(C)(C)C(=O)CSc1nc2ccccc2o1
Cc1ccc(C(=O)N2CCc3cc(CNC(=O)c4ccc(Br)cc4)ccc32)cc1
CCn1cc(C(=O)NCCc2ccccc2)c(=O)c2cc(S(=O)(=O)N3CCCCCC3)ccc21
O=C(Cn1cnc2ccccc21)N/N=C/c1ccco1
CCOc1ccc(S(=O)(=O)Nc2ccc3oc4c(c3c2)CC(C)CC4)cc1 (stereo not given)
COc1ccc(Nc2ncc3c(n2)CCN(C(=O)OC(C)(C)C)C3)cc1
CCCCOc1ccc(CNC(=O)c2ccc3c(c2)N(C)C(=O)C2CCCCN32)cc1 (stereo not given)
CCC(=O)N1c2ccccc2CC1C(=O)N1CCN(c2cccc(OC)c2)CC1 (stereo not given)
CC(C)(C)c1ccc(C(=O)NCC(c2ccco2)S(=O)(=O)c2ccc(F)cc2)cc1 (stereo not given)
CCOc1ccccc1C(=O)NCc1ccc2c(c1)CCN2C(=O)c1ccc(F)cc1
O=C(Nc1ccc(Oc2ccccc2)cc1)C1CCN(S(=O)(=O)c2ccc(Cl)cc2)CC1
COc1ccc(C)cc1NC(=O)CCc1c(C)nn(-c2ccc(N3CCOCC3)nn2)c1C
Clc1cccc(-c2nc3nc4ccccc4nc3n2Cc2ccco2)c1
COCCN1C=C2C(=O)C(C)(OC(=O)C3CCCC3)C(=O)C=C2C=C1c1ccsc1 (stereo not given)
CC(=O)Nc1ccc(NC(=O)CCCc2nc(-c3ccc(C(C)(C)C)cc3)no2)cc1
CCOc1ccc(-n2c(O)c(/C=N/c3ccnn3Cc3ccncc3)c3ccccc3c2=O)cc1
COc1ccc(C(=O)NCC(c2ccc(N(C)C)cc2)N2CCc3ccccc32)c(OC)c1 (stereo not given)
COc1ccc(NC(=O)CSc2nc(N)c(-c3ccccc3)c(=O)[nH]2)cc1
Cc1ccc(S(=O)(=O)c2nc(-c3cccs3)oc2N2CCCCC2)cc1
COc1ccc(-c2nn(-c3ccccc3)cc2/C=C2/SC(=S)N(CCCC(=O)O)C2=O)c(C)c1
COC(=O)c1cnn(-c2ccc(C(=O)Nc3ccc(OC(F)(F)F)cc3)cc2)c1N
CN1c2ccc(Cl)cc2-c2nc(SCC(=O)Nc3cc(F)ccc3F)ncc2S1(=O)=O
CC(C)(C)c1ccc(C(=O)N2CCC(c3nc(-c4ccc(S(=O)(=O)N5CCCC5)cc4)no3)CC2)cc1
Cn1c(SCC(=O)N/N=C/c2ccc(O)c(O)c2)nc2ccccc21
CNc1nnc(-c2ccco2)s1
O=C(COC(=O)c1ccco1)NCc1ccc(Cl)cc1
O=C(Nc1nc2c(s1)CCCC2)c1ccccc1F
O=C(COc1ccccc1Cl)Nc1ccc2nc(SCC(=O)N3CCCC3)sc2c1
COc1ccccc1N1CC(C(=O)Nc2nnc(SCC(=O)NC(C)C)s2)CC1=O (stereo not given)
C/C(=N\Nc1ncc(Cl)cc1Cl)c1ccc(S(=O)(=O)NCc2ccco2)cc1
COc1ccc(C)cc1NC(=O)CNCc1cccs1
CC(C)(C)C1CCC(=NNC(=O)c2cc(-c3ccccc3)n[nH]2)CC1 (stereo not given)
CC(C)c1ccc(S(=O)(=O)Nc2ccc(O)c(Sc3nc4ccccc4s3)c2)cc1
Cc1n[nH]c(=O)nc1N/N=C/c1cccs1
Cc1ccccc1NC(=O)CN1C(=O)C(C)(C)c2ccccc21
Cc1nn(-c2ccccc2)c(-n2cccc2)c1C(=O)O
CCOC(=O)c1ccc(-c2ccc(/C=C(\C#N)C(=O)Nc3ccc(OCC)cc3)o2)cc1
Cc1cc(NC(=O)CSc2nc3cc(Cl)ccc3c(=O)n2Cc2ccco2)no1
COc1ccc(N2CCN(S(=O)(=O)c3ccc4c(c3)N(C(C)=O)CCO4)CC2)cc1
COc1cccc(C(c2c(O)cc(C)n(Cc3ccco3)c2=O)N2CCN(c3ccccc3)CC2)c1 (stereo not given)
O=C(OCN1C(=O)c2ccccc2C1=O)/C(=C\c1ccco1)NC(=O)c1ccccc1
Nc1ccc(-c2sc(N)nc2-c2ccccc2)cc1
Cc1ccccc1OCCSc1nc2ccc(NC(=O)c3ccco3)cc2s1
COc1ccc(N2CCN(c3nc(-c4ccccc4F)nc4ccccc34)CC2)cc1
CCCCn1c(CNC(=O)C23CC4CC(CC(C4)C2)C3)nnc1SCC(=O)Nc1ccc(C)cc1
CCc1ccccc1NC(=O)CSc1nnc(-c2ccccc2)c(-c2ccccc2)n1
Cc1ccc(N2CC(C(=O)Nc3ccc(S(=O)(=O)N4CCCC4)cc3)CC2=O)cc1C (stereo not given)
CC1(C)N=C(SCc2ccccc2Cl)c2ccccc2N1
C=CCOC(=O)C1=C[C@@H](c2ccccc2)C[C@@H](OCc2ccc(CO)cc2)O1
O=C(CC1CCCCC1)NCc1ccco1
Cc1cccc(NC(=O)CSc2nnc(-c3ccco3)o2)c1
O=C(CSC(=S)N1CCOCC1)c1ccccc1
Cc1ccc(-c2cnc(NCc3ccc(C(C)C)cc3)n2C)cc1
C#CC(C)(CC)NC(=O)Cn1nnc(-c2ccc(OCc3c(F)cccc3Cl)cc2)n1 (stereo not given)
CCOc1cc(-c2nnc(SCC(=O)NC3CCCCC3)nc2-c2ccc(OC)c(OCC)c2)ccc1OC
Cc1cc(C)cc(NS(=O)(=O)c2ccc3[nH]cc(C(=O)N4CCCCC4)c(=O)c3c2)c1
O=C(Nc1ccc2nc(SCC(=O)N3CCCc4ccccc43)sc2c1)c1ccc(Cl)cc1
CC(=O)c1sc2nc(SCC(=O)N3CCCCC3)[nH]c(=O)c2c1C
Cc1ccc(C2CCN(C(=O)c3cnn(-c4ccccc4Cl)c3C3CCN(C(=O)OC(C)(C)C)CC3)C2)cc1 (stereo not given)
CCS(=O)(=O)C1=NSC2=NC(=O)/C(=C\c3cc(C)n(-c4cccc(OC)c4)c3C)C(=N)N21
CC(=O)Nc1cc(C(=O)NCc2ccc(F)cc2Cl)ccc1Sc1ccc(Cl)cc1
CCOc1ccc2nc(N3CCCC(C(=O)Nc4cc(C)ccc4C)C3)sc2c1 (stereo not given)
Cc1cccc(-c2nc(SCc3ccc(Br)cc3)n3[nH]c(=O)cc3n2)c1
Cn1c2ccccc2c(=O)c2c(=O)n(Cc3ccco3)c(COc3ccccc3)nc21
Fc1ccc(Nc2nc(SCc3ccccc3Cl)nc3ccccc23)cc1
COc1ccccc1CCNC(=O)c1cccn1-c1nnc(N2CCCCC2)s1
CCC1C/C(=C/c2cccs2)C(=O)/C(=C/c2cccs2)C1 (stereo not given)
COc1cc(-c2noc(-c3ccc(N4CCCC4)c([N+](=O)[O-])c3)n2)cc(OC)c1OC
CCc1ccc(NC(=O)c2sc3nc4c(cc3c2N)CN(CC)CC4)cc1
CC(C)Cn1c(=O)c2ccccc2n2c(-c3cccc(Cl)c3)nnc12

Potency, active:
O=C(COC(=O)C12CC3CC(CC(C3)C1)C2)NCc1ccco1 14.1 µM
C1=C(N2CCOCC2)/C(=C/c2nc3ccccc3[nH]2)CC1 20 µM
O=C(CCS(=O)(=O)c1ccc(Br)cc1)NCCc1ccc(Cl)cc1 39.8 µM
Nc1c(Cl)cc(S(N)(=O)=O)cc1S(N)(=O)=O 25.1 µM
O=C(N/N=C/c1ccco1)c1ccc(C(=O)N/N=C/c2ccco2)o1 17.8 µM
O=C(O)C(c1ccccc1)N1C(=O)/C(=C\c2ccc(-c3cccc(Cl)c3)o2)SC1=S (stereo not given) 50.1 µM
O=C(Cc1ccc(S(=O)(=O)N2CCOCC2)s1)NCCC(c1ccccc1)c1ccccc1 22.4 µM
CSC1=N/C(=C\C=C\c2cccs2)C(=O)S1 20 µM
O=C(CSc1nc2ccccc2c(=O)[nH]1)Nc1nc(-c2ccc(Br)cc2)cs1 4.47 µM
Cc1ccc(SCC(=O)NC(=O)NCc2ccco2)c(C)c1 25.1 µM
Cc1ccc(C(=O)NNC(=O)c2cc3cc4ccccc4nc3s2)cc1 50.1 µM
O=C(Nc1ccc(S(=O)(=O)Nc2nccs2)cc1)c1cc(-c2ccncc2)nc2ccccc12 15.8 µM
N#Cc1c(-c2ccccc2)nc(SCc2cccc(C(F)(F)F)c2)[nH]c1=O 79.4 µM
Cc1ccc2nc(/C(C#N)=C/c3ccc(-c4ccc(C(=O)OC(C)C)cc4)o3)[nH]c2c1 28.2 µM
C=C(C)C(=O)Nc1cccc(C2=NOC3(C2)C[C@H](C(N)=O)N(C(=O)C(c2ccccc2)c2ccccc2)C3)c1 (stereo not given in full) 14.1 µM
COc1ccc(N2CCN(S(=O)(=O)c3ccc(-c4coc(C)n4)cc3)CC2)cc1 31.6 µM
O=C(CSC(=S)N1CCOCC1)c1cc(Br)cc(Br)c1O 31.6 µM
CCOc1ccc(-n2c(SCC(=O)NCc3ccccc3)nc3n[nH]c(C)c3c2=N)cc1 25.1 µM
O=C(CN1CCN(S(=O)(=O)c2cc(Cl)ccc2Cl)CC1)c1ccc(O)c(O)c1 3.16 µM
